“And” between values parts separate entries of the source, which are not always exact repeats. Equal values may be shown once. Results filed as inconclusive are left out. The source made the active and inactive calls. Calls follow the shape of the dose curve; as a rule, active = well fitted cell-killing curve with a large enough effect in the repeat runs; inconclusive = weak or mixed curves, or effect the other way; inactive = no such curve, though single readings can be large or run the other way.
assay: qHTS assay to identify small molecule antagonists of the glucocorticoid receptor (GR) signaling pathway - cell viability counter screen (AID 720693); conditions: GR-bla HeLa viability, CellTiter-Glo luminescence, 18 h, with 5 nM dexamethasone present; series mostly up to 58.5 µM; viability change, negative = cytotoxic: at the top concentration; also: nearly all actives have a fitted effect of over 55% in size
Excerpt: National Center for Advancing Translational Sciences [NCATS]
NIH Chemical Genomics Center [NCGC]
U.S. Environmental Protection Agency [EPA]
National Institutes of Environmental Health Sciences [NIEHS]
National Toxicology Program [NTP]
U.S. Food and Drug Administration [FDA]
The Glucocorticoid receptor (GR) is one of the members of the nuclear receptor family of ligand-dependent transcription factors. GR plays a critical role in carbohydrate, protein and lipid metabolisms and programmed cell death. CellSensor GR-bla HeLa cell line (Invitrogen) contains a beta-lactamase reporter gene under the control of the glucocorticoid response element stably integrated into HeLa cells, a cervical cancer cell line that expresses glucocorticoid receptor. The activation of the reporter gene under culture conditions can be detected by fluorescence intensity. This cell line has been used to screen the Tox21 10K compound library and to identify the compounds that inhibit the GR signaling. The cytotoxicity of the Tox21 compound library against the GR-bla HeLa cell line was tested in parallel by measuring the cell viability using CellTiter-Glo assay in the same wells.
Tox21 Assay Protocol Summary:
The GR-bla HeLa cells were dispensed at 1500 cells/5 ul/well in 1536-well black wall/clear bottom plates using a Multidrop Combi (ThermoFisher Scientific, Waltham, MA) dispenser. After the assay plates were incubated at a 37 C/5% CO2 incubator for 4 hours, 23 nL of compounds dissolved in DMSO, positive controls or DMSO only was transferred to the assay plate by a pintool station (Kalypsys, San Diego, CA), followed by addition of 1 uL of dexamethasone (5 nM, final concentration in the well). The plates were incubated at 37 C for 18 hours. After 1 uL of LiveBLAzerTM B/G FRET substrate was added using a Flying Reagent Dispenser (Aurora Discovery, San Diego, CA), the plates were incubated at room temperature (RT) for 2 hours, and fluorescence intensity was measured by an Envision plate reader (PerkinElmer, Shelton, CT). After measurement of bla assay, 3 ul CellTiter-Glo (Promega, Madison, WI) was added to measure the cytotoxicity and the plates were then incubated at RT for 30 min. The luminescence was measured using a ViewLux (Perkin Elmer) plate reader.
% is scaled to controls: 0 for no effect and ±100 for the full control effect; potency is read from the fitted curve at half-maximal effect.

| SMILES | Potency | viability change, negative = cytotoxic |
| --- | --- | --- |
| CCC[CH2][Sn]([CH2]CCC)([CH2]CCC)[O]C(=O)c1ccccc1 | 1.55 µM (active) |  |
| CCCOCC(=Nc1ccc(Cl)cc1C(F)(F)F)n1ccnc1 | 15.5 µM (active) |  |
| c1ccc(OCC2CO2)cc1 (stereo not given) |  | 17.9% [at 78.9 µM] (inactive) |
| C[C@@H]1O[C@@H](O[C@H]2C[C@@H](O)[C@]3(CO)[C@H]4[C@H](O)C[C@]5(C)[C@@H](C6=CC(=O)OC6)CC[C@]5(O)[C@@H]4CC[C@]3(O)C2)[C@H](O)[C@H](O)[C@H]1O | 379 nM (active) and 213 nM (active) and 58.5 nM (active) |  |
| O=C(CBr)c1ccc(O)cc1 |  | 5.72% (inactive) |
| ClC(Cl)=C(c1ccc(Cl)cc1)c1ccc(Cl)cc1 | inactive |  |
| C[C@H]1O[C@@H](O[C@H]2[C@@H](O)C[C@H](O[C@H]3[C@@H](O)C[C@H](O[C@H]4CC[C@@]5(C)[C@H](CC[C@@H]6[C@@H]5CC[C@]5(C)[C@@H](C7=CC(=O)OC7)CC[C@]65O)C4)O[C@@H]3C)O[C@@H]2C)C[C@H](O)[C@@H]1O | 477 nM (active) and 98.3 nM (active) |  |
| ClC(Cl)=C(Cl)Cl |  | 6.32% (inactive) |
| CC(C)CCCCCCCOP(=O)(Oc1ccccc1)Oc1ccccc1 |  | 0.163% [at 78.9 µM] (inactive) |
| C[C@]12CC[C@@H]3c4ccc(OC(=O)N(CCCl)CCCl)cc4CC[C@H]3[C@@H]1CC[C@@H]2O |  | -0.758% (inactive) |
| O=[N+]([O-])c1c2ccccc2cc2ccccc12 |  | -20.8% (inactive) |
| CC(C)[C@H](C(=O)O[C@H](C#N)c1cccc(Oc2ccccc2)c1)c1ccc(Cl)cc1 |  | 13.7% (inactive) |
| O=C/C(Cl)=C(/Cl)C(=O)O |  | -10.3% (inactive) |
| COC(=O)N(C(=O)N1CO[C@@]2(C(=O)OC)Cc3cc(Cl)ccc3C2=N1)c1ccc(OC(F)(F)F)cc1 |  | 0.405% (inactive) |
| Nc1ccc(Cc2ccc(N)c(Cl)c2)cc1Cl | 53.1 µM (active) |  |
| Cc1cc(C)c(C2=C(OC(=O)CC(C)(C)C)C3(CCCC3)OC2=O)c(C)c1 |  | 10.8% [at 78.9 µM] (inactive) |
| CCOC(=O)OC1=C(c2cc(C)ccc2C)C(=O)NC12CCC(OC)CC2 (stereo not given) |  | -14.1% (inactive) |
| CC(C)CC(C)Nc1ccc(Nc2ccccc2)cc1 (stereo not given) | 48.2 µM (active) |  |
| CCOC(=O)CC(=O)CCl |  | -2.31% (inactive) |
| [Cl][Sb]([Cl])[Cl] |  | 7.38% (inactive) |

| SMILES | Potency | viability change, negative = cytotoxic |
| --- | --- | --- |
| O=[N+]([O-])c1cc(C(F)(F)F)c(Cl)c([N+](=O)[O-])c1Cl | 12.3 µM (active) |  |
| CC(C)(C)OO |  | 10.6% (inactive) |
| C[C@H]1CC[C@@H]2[C@@H](C)[C@H]3[C@H](C[C@H]4[C@@H]5CC=C6CC(O[C@@H]7O[C@H](CO)[C@H](O)[C@H](O[C@@H]8O[C@H](CO)[C@@H](O)[C@H](O)[C@H]8O)[C@H]7O[C@H]7O[C@@H](C)[C@H](O)[C@@H](O)[C@H]7O)CC[C@]6(C)[C@H]5CC[C@]34C)N2C1 (stereo not given in full) |  | -6.81% [at 78.9 µM] (inactive) |
| Cc1c(Cl)c(=O)oc2cc(OP(=O)(OCCCl)OCCCl)ccc12 |  | 8.33% (inactive) |
| CCCN(CCC)CCc1c[nH]c2ccccc12 |  | -11.4% (inactive) |
| FC(Cl)(Cl)Cl |  | -7.29% (inactive) |
| CCCN(CC)CC1COC2(CCC(C(C)(C)C)CC2)O1 (stereo not given) |  | 5.62% (inactive) |
| c1ccc2c(c1)[nH]c1cnccc12 |  | -0.943% (inactive) |
| N#C/C=C/C#N |  | -1.85% [at 78.9 µM] (inactive) |
| c1ccc(Nc2ccc3ccccc3c2)cc1 | inactive |  |
| Nc1ccccc1C(=O)OC/C=C/c1ccccc1 |  | 1.81% (inactive) |
| N#CNC#N |  | -1.96% [at 78.9 µM] (inactive) |
| CC1(C)CC/C(=C/c2ccc(Cl)cc2)C1(O)Cn1cncn1 (stereo not given) |  | 24.4% (inactive) |
| CC(C)CCCCCOC(=O)c1ccccc1C(=O)OCCCCCC(C)C |  | -8.37% (inactive) |
| CCN |  | 28.3% [at 78.9 µM] (inactive) |
| O=c1[nH]c2ccccc2n1C1CCN(CCCC(c2ccc(F)cc2)c2ccc(F)cc2)CC1 | 5.49 µM (active) |  |
| Nc1ccc(Sc2ccc(N)cc2)cc1 |  | 18.3% (inactive) |
| CNC(C)Cc1ccc2c(c1)OCO2 (stereo not given) |  | -7.98% [at 78.9 µM] (inactive) |
| O=C1NCN(c2ccccc2)C12CCN(CC1COc3ccccc3O1)CC2 (stereo not given) |  | -9.13% (inactive) |
| C[C@@H]1CC[C@@]2(OC1)O[C@H]1[C@@H](O)[C@H]3[C@@H]4CC[C@H]5C[C@@H](O[C@@H]6O[C@H](CO)[C@H](O[C@@H]7O[C@H](CO)[C@@H](O)[C@H](O[C@@H]8OC[C@@H](O)[C@H](O)[C@H]8O)[C@H]7O[C@@H]7O[C@H](CO)[C@@H](O)[C@H](O[C@@H]8O[C@H](CO)[C@@H](O)[C@H](O)[C@H]8O)[C@H]7O)[C@H](O)[C@H]6O)[C@H](O)C[C@]5(C)[C@H]4CC[C@]3(C)[C@H]1[C@@H]2C | 16.4 µM (active) |  |

Reference: PubChem BioAssay (Tox21)
